In the library only some 1.9% were active in any assay of this set; here they are far more common.
MLL CXXC-DNA inh – MLL CXXC-DNA interaction inhibition; Q03164; MLL-CXXC / FITC-HOXA9 DNA fluorescence polarization; Potency, µM (titrated, usually from 115 µM), without a hit: at the highest dose activity change, negative = inhibition, usual class: inhibitors; actives 0.037% (n = 290,000); AID 2662; active means well fitted inhibition curve with a large enough effect in the polarisation, with a control signal flat, not every such curve was filed as active; inconclusive means small, poorly fitted or top-dose-only effect, or effect the other way, or a change in a side signal; inactive means no such curve, though single readings can be large or run the other way; the % refers to the polarisation; further: potency means the concentration at half of the fitted maximal effect
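Fluorescence polarization: 7 uM MLL-CXXC (stock) preincubated 5 min with compounds, then 50 nM fluorescein-HOX-A9 DNA (stock) added; 30 min ambient. Buffer 50 mM Tris-HCl pH 7.5, 50 mM NaCl, 1 mM DTT, 0.05% BSA.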
Menin MLL FP TR – inhibitors of human menin-MLL interaction, mutant MLL peptide; O00255; Potency, µM (highest dose often 61.6 µM), for the others: at the highest dose FP activity change, negative = inhibition, most hits filed as inhibitors; AID 1768; actives 0.23% (n = 270,000); Menin + Texas Red MLL mutant peptide, fluorescence polarization; active means well fitted inhibition curve with a large enough effect in the polarisation, with a control signal flat, not every such curve was filed as active; inconclusive means small, poorly fitted or top-dose-only effect, or effect the other way, or a change in a side signal; inactive means no such curve, though single readings can be large or run the other way; the % refers to the polarisation; further: potency means the concentration at half of the fitted maximal effect; % of control where 0% means no effect
Target sequence (O00255 whole entry, looked up): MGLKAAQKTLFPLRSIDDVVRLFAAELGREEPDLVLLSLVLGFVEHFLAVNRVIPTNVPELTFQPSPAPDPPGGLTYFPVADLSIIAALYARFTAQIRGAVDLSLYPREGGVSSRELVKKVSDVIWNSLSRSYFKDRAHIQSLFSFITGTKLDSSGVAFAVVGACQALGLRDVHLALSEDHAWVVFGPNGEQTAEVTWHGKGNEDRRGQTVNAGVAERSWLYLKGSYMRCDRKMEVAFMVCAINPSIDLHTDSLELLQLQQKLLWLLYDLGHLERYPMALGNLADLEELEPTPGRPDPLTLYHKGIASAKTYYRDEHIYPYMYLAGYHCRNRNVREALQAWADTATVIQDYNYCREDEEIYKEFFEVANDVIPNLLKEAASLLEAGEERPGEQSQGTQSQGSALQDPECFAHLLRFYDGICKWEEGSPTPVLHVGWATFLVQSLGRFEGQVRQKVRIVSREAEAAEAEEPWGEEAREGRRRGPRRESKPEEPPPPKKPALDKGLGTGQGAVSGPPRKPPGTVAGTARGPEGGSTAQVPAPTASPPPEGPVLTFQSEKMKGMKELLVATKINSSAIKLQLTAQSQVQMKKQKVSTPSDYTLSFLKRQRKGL
PINK1 expr mod – PINK1 expression modulation; PINK1 immunofluorescence, high-content cytometry, 24 h; Potency, µM (highest dose often 76.6 µM), for inactives: at the top dose activation (PINK1 increase), hits mostly activators; actives 0.2% (n = 410,000); AID 624263; active means well fitted activation curve with a large enough effect; inconclusive means small, poorly fitted or top-dose-only effect; cell line not stated here; further: potency means the concentration at half of the fitted maximal effect; % of control where 0% means no effect; nearly all actives have a fitted effect of over 65% in size
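Compound titrations (5 concentrations, 24 h) on a stable cell line; DMSO and CCCP controls. Endpoint: fixed-cell PINK1 immunofluorescence with mitochondrial, cell and nuclear markers, scanned by microplate cytometer.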
Menin MLL FP FL – menin-MLL binding inhibition, fluorescein peptide. Fluorescence polarization, fluorescein-MLL peptide displacement from menin. 290,000 tested, under 10 active. FP activity change, % at 61.4 µM. AID 1766; active means well fitted curve in the direction sought with a large enough effect in the polarisation, not every such curve was filed as active; inconclusive means small, poorly fitted or top-dose-only effect, or effect the other way, or a change in a side signal; inactive means no such curve, though single readings can be large or run the other way; the % refers to the polarisation; further: % of control where 0% means no effect
Epigenetic reg – epigenetic control regulation, reporter derepression; murine LDR cells, GFP reporter derepression, 30 h; Potency, µM (highest dose often 53.9 µM), for the others: top-dose GFP activation, most hits filed as activators; actives 0.2% (n = 280,000); AID 1865; active means well fitted activation curve with a large enough effect; inconclusive means small, poorly fitted or top-dose-only effect; further: potency means the concentration at half of the fitted maximal effect; % of control where 0% means no effect; nearly all actives have a fitted effect of over 60% in size
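GFP-positive cell count by laser-scanning cytometry (objects 20–120 um) after 30 h, 37 C compound exposure of murine LDR cells; reporter is CMV-GFP integrated at a silenced locus, inducible by HDAC or DNMT inhibitors.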
ClpP mod – qHTS Assay for Activators of ClpP; actives 1.9% (n = 340,000); Potency, µM (top dose mostly 57.5 µM), for inactives: at the highest dose activity change, negative = active; purified B. subtilis ClpP, FRET peptide cleavage, 20 min; ATP-dependent Clp protease proteolytic subunit (Bacillus subtilis (strain 168)), P80244; active means well fitted falling curve with a large enough effect; inconclusive means small, poorly fitted or top-dose-only effect; inactive means no such curve, though single readings can be large or run the other way; further: potency means the concentration at half of the fitted maximal effect; the source files actives as falling curves though it sought activators and does not explain the sign; nearly all actives have a fitted effect of over 65% in size
Target sequence (P80244 whole entry, looked up): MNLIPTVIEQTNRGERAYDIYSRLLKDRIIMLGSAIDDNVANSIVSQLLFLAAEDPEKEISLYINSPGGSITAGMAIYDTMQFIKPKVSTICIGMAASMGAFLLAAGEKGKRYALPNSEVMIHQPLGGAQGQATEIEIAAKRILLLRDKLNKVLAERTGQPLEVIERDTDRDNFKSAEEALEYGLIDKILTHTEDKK
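ClpP 10 microg/mL final, pH 8 Tris/KCl buffer with BSA, glycerol, Tween-20; compound pinned in; FRET-FV substrate; RT 20 min; Ex320/Em430; ΔFRET vs ADEP 5.8 microM, DMSO, no enzyme.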
* = called active by the depositor; ? = inconclusive; . = not tested or not shown; ! = a repeat was not active; [ ] = another dose, or the depositor's remark.

SMILES	MLL CXXC-DNA inh	Menin MLL FP TR	PINK1 expr mod	Menin MLL FP FL	Epigenetic reg	ClpP mod
Cc1csc(NC(=O)CSc2nnc(NC(=O)COc3ccc(Cl)cc3)s2)n1	13.2%	25.1µM*	7.5%	18.1	-1.3%	0.8%
CC(C)NC(=O)c1cn([C@H]2CC[C@@H](NC(=O)/C=C/c3cccs3)CC2)nn1	.	.	0.6%	.	.	.
Cc1cc(C)n2c(SCc3ccccc3Cl)nnc2n1	1.7%	2.1%	-0.1%	0.8	-6.8%	-4.6%
O=C(Nc1cccc(-c2cn3ccccc3n2)c1)c1ccccc1	5.7%	8.5%	-0.8%	-4.9	1.1%	-3.4%
COCCOC(=O)c1sc2nc[nH]c(=O)c2c1C	-0.7%	-0.7%	-3.6%	-8.9	-1.1%	.
Cc1ccnc(NC(=O)C2CCN(S(=O)(=O)c3ccc(Cl)c(C(F)(F)F)c3)CC2)c1	.	.	-0.6%	.	.	31.6µM*
O=C1CC2(CCN(C(=O)C3CC(=O)N(c4ccccc4)C3)CC2)Oc2ccccc21 (configuration not stated)	.	.	2.6%	.	.	31.6µM*
CC(C)Cn1cc(C(=O)NCc2cccs2)c2c3ccccc3n(C)c2c1=O	-25.5%	15.9%	-3.3%[38.3 µM]	0.5	-1.0%	10µM*
CCN(CC)CCCNC(=O)c1c2c(nc3ccccc13)C(=O)N(C1CCCCC1)C2	.	.	1.0%	.	0.0%	14.1µM*
CCSc1nnc(C(C)NC(=O)c2ccc(OC)cc2)n1C (configuration not stated)	.	.	0.7%	.	.	.
Cc1cccc(S(=O)(=O)Nc2ccc(-c3cn4ccccc4n3)cc2)c1	14.6%	-8.0%	0.0%	2.3	0.0%	28.2µM*
O=C(Nc1ccc(F)cc1F)Nc1csc2ccccc12	-0.2%	.	?	5.7	0.1%	11.2µM*
CCOc1ccc(N(C)C(CNS(=O)(=O)c2ccccc2)c2ccccc2)cc1 (configuration not stated)	.	.	2.6%	.	-2.0%	-0.2%
O=C(Cc1ccc[nH]c1=O)c1ccc(F)cc1	.	.	.	.	.	0.0%
CCOC(=O)c1oc2ccc3c(c2c1C)C(=O)CC1(CCN(C(=O)OCC)CC1)O3	-3.2%	0.2%	0.9%	4.0	-0.8%	-5.3%
c1ccc(-c2nc3ccccc3nc2N2CCOCC2)cc1	-1.0%	0.7%	3.7%	-4.3	-1.2%	-6.7%
Cc1cc(C)c(S(=O)(=O)N2CCN(C(=O)CN3C(=O)NC4(CCCC4)C3=O)CC2)c(C)c1	10.9%	.	4.9%	.	.	35.5µM*
O=C(O)c1ccccc1NC(=O)N1CCOCC1	-4.3%	-1.3%	2.0%	0.8	-0.3%	.
Cc1ccc2[nH]c3c(=O)n(CCN4CCOCC4)cnc3c2c1	4.8%	-5.6%	-0.7%	4.4	1.6%	?
COc1cccc(CCNc2ncnc3sc(C(=O)N4CCN(C)CC4)c(C)c23)c1	.	.	-0.8%	.	.	.
O=C(c1ccc(N2CCC(NCCCn3ncc4ccccc43)CC2)cc1)N1CCc2ccccc2C1	.	.	0.7%	.	.	.
CCP(=O)(c1ccccc1)C(C)(C)O (configuration not stated)	3.0%	33.5%	-1.0%	-0.2	1.0%	15.8µM*
CN(C(=O)CSc1nc2ccccc2n1Cc1cccc(C(F)(F)F)c1)c1ccccc1	.	.	27.8%	.	-3.0%	-1.1%
O=c1c2sccc2n(Cc2cc(=O)n3cc(Cl)ccc3n2)c(=O)n1-c1ccccc1	.	.	1.3%	.	-1.8%	3.8%
COc1ccc(NC(=O)/C(C#N)=C/c2ccc(C)o2)cc1	.	.	3.9%	.	-0.8%	-0.2%
SMILES	MLL CXXC-DNA inh	Menin MLL FP TR	PINK1 expr mod	Menin MLL FP FL	Epigenetic reg	ClpP mod
COc1ccc(/C=C2\SC(=S)N(CCC(=O)NC3=NCCS3)C2=O)cc1OC	12.2%	11.4%	8.4%	5.2	12.7%	-2.5%
CCOC(=O)N1CCN(C(=O)c2cc(-c3ccc(OCC)cc3)nc3ccccc23)CC1	2.5%	-5.7%	-1.0%[38.3 µM]	0.2	-1.0%	28.2µM*
CCN(CC)c1ccc2cc(-c3nc(-c4cccs4)no3)c(=O)oc2c1	.	.	23.7%	.	7.08µM*	?
CCOc1ccc(N=C2NC(=O)S/C2=C\c2ccc(N(C)C)cc2)cc1	1.5%	31.6µM*	?	?	7.94µM*	-0.6%
COc1cccc(NC(=O)CN(C)C(C)C(=O)Nc2cc([N+](=O)[O-])ccc2Cl)c1 (configuration not stated)	-3.0%	?	1.2%	-5.5	-2.1%	31.6µM*
Cc1ccccc1C1(CC(=O)N2CCCCC2C)CC(=O)N(Cc2cccnc2)C1=O (configuration not stated)	.	.	-0.7%	.	.	.
COc1ccc(Nc2sc(C(=O)c3ccc(Cl)cc3)c(N)c2C(=O)Nc2ccccc2OC)cc1	3.4%	.	15.8µM*	-0.1	3.9%	0.9%
CN1C(=O)C(=O)/C(=C(/O)c2ccc(Br)cc2)C1c1ccc(Cl)cc1 (configuration not stated)	-2.9%	18.0%	0.0%	-2.2	.	.
O=C1Nc2ccc(Br)cc2C12NNc1ccccc1O2 (configuration not stated)	53.4%	?	-0.9%	?	17.8µM*	1.8%
O=C(c1cccc(F)c1F)N1CCOc2ccc(CN3CCN(Cc4ccccn4)CC3)cc2C1	.	.	-0.5%	.	.	.
CCCCOc1ccccc1NC(=O)c1ccco1	-0.1%	1.5%	-1.9%	2.7	6.5%	12.6µM*
CCOC(=O)c1sc(C)c2c1NC1(CCCCC1)NC2=O	4.5%	8.4%	11.2%[38.3 µM]	2.4	-1.1%	31.6µM*
C[C@@H](c1ccccc1)N1C(=O)[C@H]2[C@H]3[C@H](O)[C@H](O)C/C(=N/OC[C@@H](O)COCc4ccco4)[C@H]3CC[C@@H]2C1=O	.	0.2%[11.7 µM]	.	-0.6[11.7 µM]	0.8%[10.1 µM]	.
COc1ccc(NC(=O)c2cc(F)cc(F)c2)cc1Cl	7.8%	.	1.6%	3.5	0.8%	-0.9%
O=C1[C@H]2C(c3ccccc3)=NN(c3ccccc3)[C@H]2C(=O)N1c1ccccc1	4.9%	?	-0.5%	-1.3	-1.6%	4.3%
CCCS(=O)(=O)c1ncc(Cl)c(C(=O)Nc2sc3c(c2C(=O)NCC)CCCC3)n1	.	.	1.9%	.	.	-4.4%
O=C(O)c1[nH]c2ccccc2c1NS(=O)(=O)c1ccc(F)cc1	0.1%	?	1.9%	0.1	.	-0.4%
COc1ccc(-c2ccc(C(=O)N3CCc4c(cnc(C)c4CNS(=O)(=O)N(C)C)C3)o2)cc1	.	.	-0.5%	.	.	.
CCc1ccc(-c2cc(C(=O)NCc3ccccn3)c3ccccc3n2)cc1	-0.4%	-3.2%	0.3%	3.7	-2.3%	14.1µM*
COc1ccc(-c2cc(OC)c3ccccc3n2)cc1	3.7%	21.5%	11.1%	0.8	-0.9%	20µM*
Cc1ccccc1-c1noc(-c2cc3ccccc3oc2=O)n1	.	.	1.8%	.	5.6%	4.4%
